# Active and inactive are the calls of the source.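 How the source made its calls: active means at least 50% inhibition of LYPLA1 or LYPLA2 at 300 nM, with no off-target enzyme hit at any dose; inactive means under 50% inhibition on both enzymes, or any off-target hit.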
# Tested on: Anti-Targets
# Assay: LYPLA1 inhibitor selectivity over serine hydrolases, late-stage follow-up, selectivity assay for LYPLA1 inhibitor project, cell lysate, competitive ABPP, HEK293T proteome, set 2 (AID 652018)
# Conditions: competitive ABPP FP-PEG-Rh gel; anti-targets hit, at 10 µM
Compound,anti-target count,outcome
O=C(N1CCN(c2ccc(Cl)c(Cl)c2)CC1)n1ncc(C(O)(c2ccccc2)c2ccccc2)n1,0,inactive
O=C(CN1CCN(C(=O)n2nc(Br)c(Br)n2)CC1)Nc1cc(C(F)(F)F)ccc1Cl,0,inactive
O=C(CN1CCN(C(=O)n2nc(Br)nc2Br)CC1)Nc1cc(C(F)(F)F)ccc1Cl,0,inactive
O=C(CN1CCN(C(=O)n2cncn2)CC1)Nc1cc(C(F)(F)F)ccc1Cl,0,inactive
COc1ccc(N2CCN(C(=O)n3cc(-c4ccc(OC(F)(F)F)cc4)nn3)CC2)cc1,0,inactive
O=C(CN1CCN(C(=O)n2cc(C(O)(c3ccccc3)c3ccccc3)nn2)CC1)Nc1cc(C(F)(F)F)ccc1Cl,0,inactive
O=C(CN1CCN(C(=O)n2ncc(-c3ccc(Br)cc3)n2)CC1)Nc1cc(C(F)(F)F)ccc1Cl,0,inactive
O=C(N1CCN(c2ccc(Br)cc2)CC1)n1ncc(C(O)(c2ccccc2)c2ccccc2)n1,0,inactive
COc1ccc(N2CCN(C(=O)n3ncc(-c4ccc(OC(F)(F)F)cc4)n3)CC2)cc1,0,inactive
COc1ccc(N2CCN(C(=O)n3nc(Br)c(Br)n3)CC2)cc1,2,active
O=C(CN1CCN(C(=O)n2cc(-c3ccc(OC(F)(F)F)cc3)nn2)CC1)Nc1cc(C(F)(F)F)ccc1Cl,0,inactive
O=C(CN1CCN(C(=O)n2cc(-c3ccc(-c4ccccc4)cc3)nn2)CC1)Nc1cc(C(F)(F)F)ccc1Cl,0,inactive
COc1ccc(N2CCN(C(=O)n3ncc(C(O)(c4ccccc4)c4ccccc4)n3)CC2)cc1,1,active
O=C(CN1CCN(C(=O)n2nccn2)CC1)Nc1cc(C(F)(F)F)ccc1Cl,0,inactive
COc1ccc(N2CCN(C(=O)n3nccn3)CC2)cc1,0,inactive
COc1ccc(N2CCN(C(=O)n3cncn3)CC2)cc1,0,inactive
O=C(CN1CCN(C(=O)n2ncc(-c3ccc(OC(F)(F)F)cc3)n2)CC1)Nc1cc(C(F)(F)F)ccc1Cl,0,inactive
COc1ccc(N2CCN(C(=O)n3ccnn3)CC2)cc1,0,inactive
O=C(CN1CCN(C(=O)n2ncc(-c3ccc(-c4ccccc4)cc3)n2)CC1)Nc1cc(C(F)(F)F)ccc1Cl,0,inactive
COc1ccc(N2CCN(C(=O)n3cc(C(O)(c4ccccc4)c4ccccc4)nn3)CC2)cc1,2,active
COc1ccc(N2CCN(C(=O)n3ncc(-c4ccccc4)n3)CC2)cc1,0,inactive
COc1ccc(N2CCN(C(=O)n3nc(Br)nc3Br)CC2)cc1,0,inactive
O=C(CN1CCN(C(=O)n2ncc(C(O)(c3ccccc3)c3ccccc3)n2)CC1)Nc1cc(C(F)(F)F)ccc1Cl,1,active
